Compounds with a hit are over-represented: about 5.5% of the library has one in this group of screens.
FBPA coupling cs = inhibits coupling enzyme system, counter-screen for aldolase hits; AID 2472; activity change, negative = inhibition, % at 58.2 µM, hits read low; 0.67% of 290,000 active; coupling enzyme system counterscreen, AmpLite Red fluorescence; in the data active = activity change below about -30%
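Compounds tested against the coupling enzymes alone at 57.5 uM final; readout was AmpLite Red fluorescence (525/598 nm) after 20 min at RT.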
Sfp PPTase inh = Sfp phosphopantetheinyl transferase inhibition. Q9F4F7. Biochemical Sfp PPTase activity, qHTS. Potency, µM, for inactives: largest response in the series, negative = inhibition, usual class: inhibitors. 3.5% of 310,000 active. AID 1490;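 also: the enzyme is Sfp with the accession as filed and its product quenches rhodamine fluorescence; potency is read from the fitted curve at half-maximal effect; 0% = enzyme reaction without inhibitor and -100% = no enzyme wells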
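Buffer: 50 mM Hepes-Na pH 7.6, 10 mM MgCl2, 0.01% Nonidet P-40, 0.01% BSA. Enzyme 15 nM, pre-exposed to compound 15 min; substrates then added and fluorescence change tracked over 30 min.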
ELG1 repair inh = inhibitors of ELG1-dependent DNA repair in HEK293T cells; Potency, µM (top dose mostly 46.1 µM), without a hit: at the top dose activity change, negative = inhibition, usual class: inhibitors; 2.3% of 330,000 active; HEK293T ELG1-luciferase reporter, luminescence, 16 h; DNA damage induced by 5-fluorouridine; also: potency is read from the fitted curve at half-maximal effect; nearly all actives have a fitted effect of over 55% in size
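Luminescence from the luciferase reporter, measured 30 min after ONE-Glo reagent at room temperature, was the read-out. Beforehand, 2,000 cells per well were exposed for 16 hr at 37 °C to 5-fluorouridine together with compound or vehicle.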
Giardia kill = Giardia lamblia killing; Giardia lamblia trophozoite viability; 0.15% of 340,000 active; activity change, % at 7.66 µM, hits read low; in the data active = activity change below about -80%; inconclusive = between about -30% and that limit;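 also: parasites exposed to compound for two days anaerobically before the ATP read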
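ATP-content bioluminescence gauges trophozoite survival. Cells (100/well) receive compound and incubate anaerobically for 48 hrs at 37 deg C; detection reagent follows for 15-30 min at room temperature.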
* hit, by the source's call; u = inconclusive; x = not tested or not shown. Unless noted, calls follow the shape of the dose curve; as a rule, active = well fitted curve in the direction sought with a large enough effect; inconclusive = small, poorly fitted or top-dose-only effect, or another doubt; inactive = no such curve, though single readings can be large; an effect the other way counts as inactive or inconclusive. Unless noted, % is scaled to controls: 0 for no effect and ±100 for the full control effect.

SMILES	FBPA coupling cs	Sfp PPTase inh	ELG1 repair inh	Giardia kill
CN(C)c1nc(OCCNC(=O)COc2ccc(Cl)cc2Cl)nc(N2CCOCC2)n1	2	-13%	u	-12
Cc1n[nH]c(C)c1NC(=O)CN1CCN(S(=O)(=O)c2ccc(C(F)(F)F)cc2)CC1	x	x	x	2
CC(=O)N(C1=C(N2CCOCC2)C(=O)c2ccccc2C1=O)c1ccc(C(=O)O)cc1	-54*	-12%	23µM*	10
O=C(COc1cccc2c1CCN(Cc1ccccc1F)C2=O)N1CCOCC1	0	12%	-6%	x
O=C(c1cccc(F)c1)N1CCC[C@@]2(CCN(c3ccncc3)C2)C1	1	-7%	x	x
COc1ccc(C=NNc2ccc(S(=O)(=O)Nc3ccccc3C(=O)O)cc2[N+](=O)[O-])c(OC)c1	x	x	16%	-6
O=C(NCCCN1CCCC1=O)c1ccc2c(c1)NC(=O)C(N1CCOCC1)S2 (stereo not given)	-5	71µM*	7%	14
CCOC(=O)c1nc(C)sc1-c1ccnn1S(=O)(=O)c1ccccc1C(F)(F)F	-19	50µM*	-10%	-14
O=C1CS(=O)(=O)c2ccccc2N1	0	2%	11%	5
COc1cc(-c2csc(NC3CCCCC3)n2)cc(OC)c1OC	-6	-11%	u	-5
CC(/C=C/c1ccco1)=N/NC(=O)c1ccccc1Cl	0	35µM*	u	-1
O=C(CSc1ccsc1[N+](=O)[O-])NC1CCCC1	0	7%	-7%	-90*
COc1ccc(NC(=O)c2cc(-c3ccc(C)o3)nc3ccccc23)cc1OC	-1	22µM*	15µM*	-3
COc1cc2ccccc2cc1C(=O)Nc1ccc(O)cc1	-3	6%	u	-11
CCCNC1=C(N(C(C)=O)c2cccc(F)c2)C(=O)c2ccccc2C1=O	-49*	19%	4.6µM*	-1
COc1ccc(CCn2c(=S)[nH]c(=O)c3[nH]cnc32)cc1OC	x	x	x	-3
COCCn1c(SCC(=O)c2ccc(Cl)cc2)nnc1C(C)C	-1	79µM*	3%	-3
Cc1noc(C)c1C(=O)N1CCC2(CCCN(Cc3nccs3)C2)CC1	2	5%	x	x
CCOc1ccc(Nc2nc(N)nc(CSC(=S)N3CCN(c4ccccc4)CC3)n2)cc1	1	8%	10µM*	8
O=C(NNC(=O)C1CCCCC1)c1ccco1	0	17%	10%	-6
COc1ccc(/C=N/Nc2cc(=O)n(C)c(=O)n2C)cc1OC	-35*	89µM*	-2%	-4
O=c1cc(-c2ccncc2)oc2ccccc12	2	1%	9.2µM*	36
O=C(Nc1ccccc1Cl)C1CC(=O)N(c2ccccc2)C1 (stereo not given)	6	15%	0%	u
CC(C)(C)Cc1nnc(NS(=O)(=O)c2ccc(F)cc2)s1	0	24%	-6%	-2
N#Cc1c(NC(=O)c2cnn3cccnc23)sc2c1CCCC2	1	45µM*	u	-8
SMILES	FBPA coupling cs	Sfp PPTase inh	ELG1 repair inh	Giardia kill
N#Cc1c(NC(=S)NC(=O)c2ccccc2)sc2c1CCC2	3	22µM*	u	10
CN(C)c1nc(N)c(C#N)c(C#N)c1C#N	x	x	x	7
Cc1ccc2nc(C)c(CN3CCN(c4ccc([N+](=O)[O-])cc4Cl)CC3)n2c1	0	-2%	2.3µM*	x
CNC(=O)[C@]1(C)C[C@H]1[C@H](NC(=O)[C@]1(C)C[C@H]1[C@H](NC(=O)OCc1ccccc1)c1ccccc1)c1ccccc1	1	14%	x	x
COc1ccc(NC(=O)CSc2[nH]c(=O)cc(C)c2C#N)cc1OC	-3	-12%	0%	2
Cc1cc(C)nc(N2CCCC(C(=O)NCC(c3ccccc3)c3ccccc3)C2)n1 (stereo not given)	0	0%	23µM*	-5
O=C(O)CSc1cc(NS(=O)(=O)c2ccc(Cl)cc2)c2ccccc2c1O	-53*	10µM*	u	-19
CC(=O)C1=C(O)C(=O)N(CCCO)C1c1ccccc1 (stereo not given)	-13	71µM*	18%	-28
COC(=O)C(NS(N)(=O)=O)C(C)C (stereo not given)	-1	8%	x	0
